# Columns and labels:
# [1] = test system: Vero E6 infected with SARS-CoV-2; assay: morphology score (similarity to uninfected cells); higher = more like uninfected cells; conditions: 24 h
# [2] = test system: Vero E6 infected with SARS-CoV-2; assay: SARS-CoV-2 infection rate relative to infected DMSO; higher = more infection, active = 60 or less; conditions: 24 h
Compound,morphology score [1],SARS-CoV-2 infection rate [2]
O=[N+]([O-])/N=C1\NCCN1Cc1ccc(Cl)nc1 [imidacloprid] (10 µM),0.114,98.5% (inactive)
Cc1cnc(C(=O)O)c[n+]1[O-] [acipimox] (10 µM),0.0683,108% (inactive)
COc1cc2/c(=N/c3ccc(Br)cc3F)nc[nH]c2cc1OCC1CCN(C)CC1 [vandetanib] (10 µM),0.0459,102% (inactive)
CCN(CC)C(=O)N[C@H]1C[C@@H]2c3cccc4[nH]cc(c34)C[C@H]2N(C)C1 [terguride] (10 µM),-0.00522,110% (inactive)
Cn1c(=O)c2c(ncn2CCOC(=O)C(C)(C)Oc2ccc(Cl)cc2)n(C)c1=O [etofylline-clofibrate] (10 µM),-0.162,114% (inactive)
COC(=O)[C@H](NC(=O)c1cc(-c2ccccc2)nc2ccccc12)c1ccccc1 (10 µM),0.0787,100% (inactive)
N#Cc1c(-c2ccccc2)cc(-c2cc(Br)ccc2O)[nH]c1=O (10 µM),0.048,110% (inactive)
CCN(CC)C(=O)N1CCN(C)CC1 [diethylcarbamazine] (10 µM),0.035,104% (inactive)
C[C@H]1O[C@@H](O[C@H]2CC[C@@]3(C)[C@H](CC[C@@H]4[C@@H]3C[C@@H](O)[C@]3(C)[C@@H](C5=CC(=O)OC5)CC[C@]43O)C2)C[C@H](O)[C@@H]1O[C@H]1C[C@H](O)[C@H](O[C@H]2C[C@H](O)[C@H](O[C@@H]3O[C@H](CO)[C@@H](O)[C@H](O)[C@H]3O)[C@@H](C)O2)[C@@H](C)O1 [deslanoside] (0.833333 µM),-0.123,114% (inactive)
